# Substitutions are numbered along the chain they refer to.
# Key:
# Assay in all cases: PBM; 200 nM protein, PBS
# Settings in all cases: dsDNA, one strand shown
# [1] = molecular target: HOXB9 (Homo sapiens, UniProt P17482 171-250, T197M)
# [2] = molecular target: HOXC9 (Homo sapiens, UniProt P31274 178-260, K195R)
# [3] = molecular target: T1, VENTX (Homo sapiens, UniProt O95231 78-163)
# T1 sequence: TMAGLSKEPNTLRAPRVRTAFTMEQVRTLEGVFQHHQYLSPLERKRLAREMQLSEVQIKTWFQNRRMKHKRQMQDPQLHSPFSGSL
# [4] = molecular target: T2, PAX4 (Homo sapiens, UniProt O43316 9-242, R200K)
# T2 sequence: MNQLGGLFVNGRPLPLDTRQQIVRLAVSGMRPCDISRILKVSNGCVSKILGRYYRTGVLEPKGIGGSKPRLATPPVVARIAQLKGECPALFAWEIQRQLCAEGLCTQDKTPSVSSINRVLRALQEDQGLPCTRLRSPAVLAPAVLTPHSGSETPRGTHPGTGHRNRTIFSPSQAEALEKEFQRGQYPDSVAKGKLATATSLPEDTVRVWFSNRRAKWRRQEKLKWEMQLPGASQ
# [5] = molecular target: T3, VENTX (Homo sapiens, UniProt O95231 78-163, Y115F)
# T3 sequence: T1 sequence with Y38F
# [6] = molecular target: T4, PAX4 (Homo sapiens, UniProt O43316 9-242)
# T4 sequence: T2 sequence with K192R
# [7] = molecular target: HOXB9 (Homo sapiens, UniProt P17482 171-250)
# [8] = molecular target: T5, PAX4 (Homo sapiens, UniProt O43316 9-242, R200Q)
# T5 sequence: T2 sequence with K192Q
# [9] = molecular target: HOXC9 (Homo sapiens, UniProt P31274 178-260, R193K)
# [10] = molecular target: HOXA2 (Homo sapiens, UniProt O43364 129-215, R185K)
# [11] = molecular target: T6, PAX4 (Homo sapiens, UniProt O43316 9-242, F177V)
# T6 sequence: T2 sequence with F169V, K192R
# [12] = molecular target: HOXC10 (Homo sapiens, UniProt Q9NYD6 254-340, K271E)
# [13] = molecular target: T7, PAX4 (Homo sapiens, UniProt O43316 9-242, F177Y)
# T7 sequence: T2 sequence with F169Y, K192R
# [14] = molecular target: VAX1 (Homo sapiens, UniProt Q5SQQ9 86-172)
# [15] = molecular target: HOXB9 (Homo sapiens, UniProt P17482 171-250, R186Q)
# [16] = molecular target: HOXC9 (Homo sapiens, UniProt P31274 178-260, R222W)
# [17] = molecular target: T8, PAX4 (Homo sapiens, UniProt O43316 9-242, R227W)
# T8 sequence: T2 sequence with K192R, R219W
# [18] = molecular target: HOXA2 (Homo sapiens, UniProt O43364 129-215, Y150S)
# [19] = molecular target: HOXA2 (Homo sapiens, UniProt O43364 129-215)
# Sequence of HOXA2 (Homo sapiens, UniProt O43364 129-215) (O43364 129-215): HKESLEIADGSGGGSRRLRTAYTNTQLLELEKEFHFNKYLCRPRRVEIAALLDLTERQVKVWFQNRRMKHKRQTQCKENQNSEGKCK
# Sequence of HOXB9 (Homo sapiens, UniProt P17482 171-250) (P17482 171-250): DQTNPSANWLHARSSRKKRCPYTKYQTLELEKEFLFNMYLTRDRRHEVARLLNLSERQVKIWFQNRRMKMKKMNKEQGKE
# Sequence of HOXB9 (Homo sapiens, UniProt P17482 171-250, T197M) (P17482 171-250 T197M): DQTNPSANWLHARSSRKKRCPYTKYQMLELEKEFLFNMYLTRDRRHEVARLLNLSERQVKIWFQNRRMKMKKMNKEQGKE
# Sequence of HOXC9 (Homo sapiens, UniProt P31274 178-260, K195R) (P31274 178-260 K195R): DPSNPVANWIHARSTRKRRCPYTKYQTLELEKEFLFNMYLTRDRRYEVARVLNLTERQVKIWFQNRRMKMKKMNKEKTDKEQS
# Sequence of HOXB9 (Homo sapiens, UniProt P17482 171-250, R186Q) (P17482 171-250 R186Q): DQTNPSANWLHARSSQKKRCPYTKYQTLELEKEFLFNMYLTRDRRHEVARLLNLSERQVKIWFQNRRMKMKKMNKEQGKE
# Sequence of HOXC9 (Homo sapiens, UniProt P31274 178-260, R222W) (P31274 178-260 R222W): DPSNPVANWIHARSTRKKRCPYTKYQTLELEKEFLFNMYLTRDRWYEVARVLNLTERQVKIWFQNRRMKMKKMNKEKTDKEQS
# Sequence of VAX1 (Q5SQQ9 86-172): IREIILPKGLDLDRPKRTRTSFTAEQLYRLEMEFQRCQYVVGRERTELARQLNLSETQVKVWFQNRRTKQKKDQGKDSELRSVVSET
# Sequence of HOXC9 (Homo sapiens, UniProt P31274 178-260, R193K) (P31274 178-260 R193K): as the sequence (P31274 178-260 R222W) above, with R16K, W45R counted along it
# Sequence of HOXA2 (Homo sapiens, UniProt O43364 129-215, Y150S) (O43364 129-215 Y150S): as the sequence (O43364 129-215) above, with Y22S counted along it
# Sequence of HOXC10 (Q9NYD6 254-340 K271E): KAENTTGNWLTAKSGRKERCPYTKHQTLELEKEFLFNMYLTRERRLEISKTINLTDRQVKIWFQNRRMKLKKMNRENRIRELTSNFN
# Sequence of HOXA2 (Homo sapiens, UniProt O43364 129-215, R185K) (O43364 129-215 R185K): as the sequence (O43364 129-215) above, with R57K counted along it
sequence,measurement,setting,value
ATAATTAC,binding signal,[1],"10.5 upbm affinity estimate (log intensity, higher = more binding, comparable within an allelic series)"
same,binding signal,[2],"13 upbm affinity estimate (log intensity, higher = more binding, comparable within an allelic series)"
same,binding signal,[3],"12.5 upbm affinity estimate (log intensity, higher = more binding, comparable within an allelic series)"
same,binding signal,[4],"11.8 upbm affinity estimate (log intensity, higher = more binding, comparable within an allelic series)"
same,binding signal,[5],"12 upbm affinity estimate (log intensity, higher = more binding, comparable within an allelic series)"
same,binding signal,[6],"12.3 upbm affinity estimate (log intensity, higher = more binding, comparable within an allelic series)"
same,binding signal,[7],"12.1 upbm affinity estimate (log intensity, higher = more binding, comparable within an allelic series)"
same,binding signal,[8],"12.3 upbm affinity estimate (log intensity, higher = more binding, comparable within an allelic series)"
same,binding signal,[9],"12.9 upbm affinity estimate (log intensity, higher = more binding, comparable within an allelic series)"
same,binding signal,[10],"13.9 upbm affinity estimate (log intensity, higher = more binding, comparable within an allelic series)"
same,binding signal,[11],"10.8 upbm affinity estimate (log intensity, higher = more binding, comparable within an allelic series)"
same,binding signal,[12],"12.4 upbm affinity estimate (log intensity, higher = more binding, comparable within an allelic series)"
same,binding signal,[13],"11.2 upbm affinity estimate (log intensity, higher = more binding, comparable within an allelic series)"
same,binding signal,[14],"13.4 upbm affinity estimate (log intensity, higher = more binding, comparable within an allelic series)"
same,binding signal,[15],"11.9 upbm affinity estimate (log intensity, higher = more binding, comparable within an allelic series)"
same,binding signal,[16],"11.1 upbm affinity estimate (log intensity, higher = more binding, comparable within an allelic series)"
same,binding signal,[17],"11.2 upbm affinity estimate (log intensity, higher = more binding, comparable within an allelic series)"
same,binding signal,[18],"11.1 upbm affinity estimate (log intensity, higher = more binding, comparable within an allelic series)"
same,binding signal,[19],"13.1 upbm affinity estimate (log intensity, higher = more binding, comparable within an allelic series)"
AATTAATG,binding signal,[1],"10.2 upbm affinity estimate (log intensity, higher = more binding, comparable within an allelic series)"
same,binding signal,[2],"12.8 upbm affinity estimate (log intensity, higher = more binding, comparable within an allelic series)"
same,binding signal,[3],"12.5 upbm affinity estimate (log intensity, higher = more binding, comparable within an allelic series)"
same,binding signal,[4],"11.9 upbm affinity estimate (log intensity, higher = more binding, comparable within an allelic series)"
same,binding signal,[5],"11.8 upbm affinity estimate (log intensity, higher = more binding, comparable within an allelic series)"
same,binding signal,[6],"12.5 upbm affinity estimate (log intensity, higher = more binding, comparable within an allelic series)"
same,binding signal,[7],"12.1 upbm affinity estimate (log intensity, higher = more binding, comparable within an allelic series)"
same,binding signal,[8],"12.3 upbm affinity estimate (log intensity, higher = more binding, comparable within an allelic series)"
same,binding signal,[9],"12.8 upbm affinity estimate (log intensity, higher = more binding, comparable within an allelic series)"
same,binding signal,[10],"13.5 upbm affinity estimate (log intensity, higher = more binding, comparable within an allelic series)"
same,binding signal,[11],"10.6 upbm affinity estimate (log intensity, higher = more binding, comparable within an allelic series)"
same,binding signal,[12],"12 upbm affinity estimate (log intensity, higher = more binding, comparable within an allelic series)"
same,binding signal,[13],"11.2 upbm affinity estimate (log intensity, higher = more binding, comparable within an allelic series)"
same,binding signal,[14],"13.1 upbm affinity estimate (log intensity, higher = more binding, comparable within an allelic series)"
same,binding signal,[15],"11.8 upbm affinity estimate (log intensity, higher = more binding, comparable within an allelic series)"
same,binding signal,[16],"11 upbm affinity estimate (log intensity, higher = more binding, comparable within an allelic series)"
same,binding signal,[17],"11.1 upbm affinity estimate (log intensity, higher = more binding, comparable within an allelic series)"
same,binding signal,[18],"11 upbm affinity estimate (log intensity, higher = more binding, comparable within an allelic series)"
same,binding signal,[19],"12.5 upbm affinity estimate (log intensity, higher = more binding, comparable within an allelic series)"
ATAATTAA,binding signal,[1],"10.3 upbm affinity estimate (log intensity, higher = more binding, comparable within an allelic series)"
same,binding signal,[2],"12.9 upbm affinity estimate (log intensity, higher = more binding, comparable within an allelic series)"
same,binding signal,[3],"12.5 upbm affinity estimate (log intensity, higher = more binding, comparable within an allelic series)"
same,binding signal,[4],"11.9 upbm affinity estimate (log intensity, higher = more binding, comparable within an allelic series)"
same,binding signal,[5],"12 upbm affinity estimate (log intensity, higher = more binding, comparable within an allelic series)"
same,binding signal,[6],"12.4 upbm affinity estimate (log intensity, higher = more binding, comparable within an allelic series)"
same,binding signal,[7],"12.1 upbm affinity estimate (log intensity, higher = more binding, comparable within an allelic series)"
same,binding signal,[8],"12.3 upbm affinity estimate (log intensity, higher = more binding, comparable within an allelic series)"
same,binding signal,[9],"12.8 upbm affinity estimate (log intensity, higher = more binding, comparable within an allelic series)"
same,binding signal,[10],"13.7 upbm affinity estimate (log intensity, higher = more binding, comparable within an allelic series)"
same,binding signal,[11],"10.8 upbm affinity estimate (log intensity, higher = more binding, comparable within an allelic series)"
same,binding signal,[12],"12.3 upbm affinity estimate (log intensity, higher = more binding, comparable within an allelic series)"
same,binding signal,[13],"11.2 upbm affinity estimate (log intensity, higher = more binding, comparable within an allelic series)"
same,binding signal,[14],"13.5 upbm affinity estimate (log intensity, higher = more binding, comparable within an allelic series)"
same,binding signal,[15],"11.9 upbm affinity estimate (log intensity, higher = more binding, comparable within an allelic series)"
same,binding signal,[16],"11.2 upbm affinity estimate (log intensity, higher = more binding, comparable within an allelic series)"
same,binding signal,[17],"11.2 upbm affinity estimate (log intensity, higher = more binding, comparable within an allelic series)"
same,binding signal,[18],"11 upbm affinity estimate (log intensity, higher = more binding, comparable within an allelic series)"
same,binding signal,[19],"13 upbm affinity estimate (log intensity, higher = more binding, comparable within an allelic series)"

# — paper PMC11006913
